SMILES strings stand for the structures. About 160 (10%) of roughly 1,600 compounds were called active. Only a sample is shown. Values without a mark were called inactive. No stated cut-off is given here; in the data, active means activation above about 1.3%; inactive means the rest.

Activation data for 67 compounds are collected here from PubChem BioAssay AID652268 (The Scripps Research Institute Molecular Screening Center, 2013).

The test in a line: nonspecific cAMP agonists in parental HEK-CNG cells, counter-screen for GalR3 antagonist project, cell-based, fluorescence, high throughput (AID 652268). The conditions noted are these: HEK293-CNG parental cells, cAMP membrane potential fluorescence; at 3 µM; hits give high values; normalised: DMSO wells 0%, forskolin wells 100%. On the technique in general: A counterscreen serves to expose hits that act by an unwanted route or on another target.
Turning to `COc1ccc(-c2csc(-c3cccs3)n2)cc1OC`, the activation is 0.07%.

With `COc1ccc(C(=O)COC(=O)COc2ccc(C)c(C)c2)cc1`, the activation is 0.4%.

In the case of `CC(=O)c1c(C)[nH]c(C(=O)COC(=O)c2cccc(S(=O)(=O)N(C)c3ccccc3)c2)c1C`, the activation was -0.83%.

Take `Cn1nccc1C(=O)NC1CCCc2c1cnn2-c1ccc(F)cc1F` (configuration not stated): the activation was -0.59%.

Consider `O=C(CC1C(=O)NCCN1CC(c1ccccc1)c1ccccc1)NCCc1cn[nH]c1` (configuration not stated), for which the activation was 0.5%.

Turning to `COc1cc(C(=O)Nn2c(O)c(C3=c4ccccc4=NC3=O)sc2=S)ccc1O`, the activation is -0.64%.

As for `CNC(=O)NC(=O)CSc1nnc(-c2ccc(F)cc2)n1CC1CCCO1` (configuration not stated), the activation is 0.01%.

`Cc1ccc(S(=O)(=O)N2CCN(C(=O)COC(=O)c3c(C)cc(C)cc3C)CC2)c(C)c1`: the activation was 0.55%.

Regarding `CSc1nc(N)c(C#N)c(-c2ccccc2Cl)c1C#N`, the activation was -0.24%.

On to `COc1cc(Cl)c(C)cc1NC(=O)[C@@H]1CCCN1C(=O)c1cccs1`, for which the activation is -0.08%.

In the case of `O=C(Nc1ccccc1Cl)/C(Cl)=C(\Cl)S(=O)c1ccccc1` (configuration not stated), the activation is 3.18% (active).

On to `Cn1c(N)c(C(=O)COC(=O)c2cnc(Cl)c(Cl)c2)c(=O)n(C)c1=O`, for which the activation is 0.4%.

For the compound `CCCCNC(=O)c1ccccc1NC(=O)C1=C(C)OCCS1`, the activation is -0.01%.

Regarding `COc1ccc(C2Nc3ccccc3C(=O)N2c2ccc(Cl)cc2)cc1Cn1cc([N+](=O)[O-])cn1` (configuration not stated), the activation is -0.27%.

Regarding `C=CCC1(CC=C)CCCN1C(=O)c1cc(COc2ccc(-n3cncn3)cc2)on1`, the activation is -0.46%.

Consider `CCOc1ccc(C(C)=O)cc1COC(=O)c1cnc(Cl)c(Cl)c1`, for which the activation was 4.48% (active).

In the case of `O=C(CC(O)(C(F)(F)F)C(F)(F)F)Nc1ccc(Cl)c(Cl)c1`, the activation is 1.84% (active).

In the case of `COc1ccc(NS(=O)(=O)c2ccc(NC(=O)c3ccc(N(C)S(C)(=O)=O)cc3)cc2)cc1`, the activation was -0.8%.

As to `COc1cc(NC(=O)c2cc([N+](=O)[O-])ccc2Br)ccc1NC(=O)c1ccco1`, the activation was -0.55%.

For the compound `Nc1nonc1-n1nnc(C(=O)N/N=C/c2cc(Br)ccc2O)c1CSC1=NCCS1`, the activation was 0.22%.

For `COc1ccc(C2CC(=O)Nc3sc(=N)c4c(N)c(C#N)c(N)nc4c32)cc1OC` (configuration not stated), the activation is -0.03%.

Consider `CC(=O)N1CCCc2cc(S(=O)(=O)N3CCCC(C(=O)N4CCN(c5cccc(Cl)c5)CC4)C3)ccc21` (configuration not stated), for which the activation is -1.04%.

On to `CC1(C)CC(N2CCN(C(c3ccccc3)c3ccccc3)CC2)=CC(=[N+]2CCCCC2)C1`, for which the activation is 10.7% (active).

With `COC(=O)c1cccc([N+](=O)[O-])c1CS(=O)(=O)c1ccc(C)cc1`, the activation was -0.01%.

Consider `Cc1ccc(F)cc1NC(=O)Cc1nn(C)c(=O)c2ccccc12`, for which the activation is 0.14%.

`COc1ccc(-c2[nH]nc3c2C(c2ccncc2)C(C#N)=C(N)O3)cc1` (configuration not stated): the activation was 0.22%.

Regarding `CCOC(=O)c1c(NC(=O)CSc2nccc(=O)[nH]2)sc(C)c1C`, the activation was -1.63%.

Consider `CC(C)[C@@H](C(=O)OCC(=O)c1ccc2c(c1)NC(=O)CO2)N1C(=O)c2ccccc2C1=O`, for which the activation was 0.06%.

Consider `CCN1/C(=C\c2ccc3ccccc3[n+]2CC)Sc2cc(C)ccc21`, for which the activation is 8.28% (active).

For `c1coc(CNc2ncnc3ccccc23)c1`, the activation is 0%.

Consider `O=C(NC(Nc1nc2ccc([N+](=O)[O-])cc2s1)(C(F)(F)F)C(F)(F)F)c1ccccc1`, for which the activation is 9.23% (active).

In the case of `CCCOc1ccc(Cc2c(Cl)nc(SC)nc2NC)cc1`, the activation is 1.12%.

For the compound `COC(=O)c1ccc(/C=N/N2C(C)CCCC2C)cc1` (configuration not stated), the activation was 0.27%.

As to `Cn1cnc([N+](=O)[O-])c1Nc1ccccc1O`, the activation is 0.12%.

As to `CCOc1cc(C(=O)N2CCc3cc(OC)c(OC)cc3C2)ccc1OC(F)F`, the activation is 1.51% (active).

On to `Cn1c(CN2CCOCC2)nc2cc(NC(=O)c3ccc(Cl)cc3)ccc21`, for which the activation is 0.05%.

Turning to `OC[C@@H]1CN(Cc2ccc(-c3ccccc3)cc2)C[C@H](n2cnc3c(NC4CCCC4)ncnc32)O1`, the activation is -0.91%.

Take `CC(C)(CNC(=O)c1ccc(Cl)c(S(=O)(=O)N2CCc3ccccc3C2)c1)N1CCOCC1`: the activation is -0.38%.

For `C#Cc1ccc(NC(=O)C2(C)CCN2C(=O)Cc2ccc(-c3ccccc3)cc2)cc1` (configuration not stated), the activation is -0.7%.

As to `COCCN1Cc2cccc(C(=O)Nc3ccccc3OC)c2C1=O`, the activation was 0.15%.

Turning to `CSc1nc(N(C)NC(=O)c2cccc(C)c2)c2ccccc2n1`, the activation was 2.12% (active).

For `CC(=O)OC(C)C[N+](C)(C)C` (configuration not stated), the activation was 0.43%.

As to `CCOC(=O)c1cc2n(c1C)-c1ccccc1C2=O`, the activation is 0.34%.

For `Cc1c(Cl)cccc1NC(=O)CSc1ccc(-c2cccnc2)nn1`, the activation is 0.04%.

Consider `O=C(/C=C/c1c(F)cccc1Cl)Nc1nn[nH]n1`, for which the activation is 0.23%.

As to `CN(Cc1cccnc1)C(=O)c1cc(COc2ccc3ncccc3c2)on1`, the activation was -0.15%.

For `NC(=O)c1ccc(NC(=O)COC(=O)C(Cc2ccccc2)NC(=O)c2ccccc2)cc1` (configuration not stated), the activation is -0.37%.

As for `Cc1c(C=O)c2ccccc2n1CC(=O)O`, the activation was 0.2%.

Regarding `COc1ccc(N(C(=O)CNC(=O)c2ccco2)C(C(=O)NCC2CCCO2)c2ccccc2)cc1Cl` (configuration not stated), the activation is -0.24%.

In the case of `CCc1ccc(-c2nc(SCC(=O)NC3CCCC3)n[nH]2)cc1`, the activation was 0.04%.

Take `CCOc1ccc(Br)cc1CSC(=N)N`: the activation was 3.59% (active).

In the case of `CCNC(=S)Nc1ccc(OC(F)(F)F)cc1`, the activation was -0.01%.

On to `COc1ccc(OC)c(NC(=O)CSc2nc(N)c(-c3ccccc3)c(=O)[nH]2)c1`, for which the activation was 0.95%.

Regarding `O=C(Nc1ccc(CSc2ccccc2)cc1)c1ccc(CN2CCOCC2)cc1`, the activation is -1.27%.

Consider `COc1ccc(CCNc2nc3ccc(C)cc3n3cnnc23)cc1OC`, for which the activation is 0.25%.

Regarding `CC(CCc1ccccc1)NCC(O)c1cccc([N+](=O)[O-])c1` (configuration not stated), the activation is 0.27%.

Take `COc1cc2c(cc1OC)C(c1cccc([N+](=O)[O-])c1)=NCC2`: the activation is 0.46%.

Take `Cc1nc2ccccc2cc1OCc1ccc(F)cc1`: the activation is 1.08%.

For `Nc1nc(NCC(=O)O)nc(N2CCCCCC2)c1[N+](=O)[O-]`, the activation is 0.22%.

As for `CCN(CC(=O)NCc1ccc(Cl)cc1)C(=O)CSc1ccccc1`, the activation is -0.45%.

Turning to `CCn1c(-c2cc(OC)ccc2OC)csc1=Nc1c(C)n(C)n(-c2ccccc2)c1=O`, the activation is 0.13%.

For the compound `CSc1nccc(NC(=O)c2ccc(C(C)(C)C)cc2)n1`, the activation is 0.22%.

As for `COCCNC(=O)/C(C#N)=C/c1cccc(OCc2ccccc2)c1`, the activation is 0.53%.

`Nc1ncnc2c1ncn2C1OC(CO)CC1O` (configuration not stated): the activation was -0.01%.

On to `CCCn1nc(C(=O)NNC(=O)CSCC(=O)Nc2cc(C)on2)c2ccccc2c1=O`, for which the activation was 0.16%.

As to `c1ccc(Cc2ccc(OCCn3ccnc3)cc2)cc1`, the activation is -0.02%.

With `C[C@@]12C(=O)N(c3cccc(Br)c3)C(=O)N1[C@H](c1ccc(Cl)cc1)[C@@H]1C(=O)N(C3CCCCC3)C(=O)[C@@H]12`, the activation was -2.49%.
